Test results taken from PubChem BioAssay (NCI).
About 83,000 compounds went through this panel and 20% of them were active in at least one assay; those are over-represented in the sample as a whole.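 48-hour exposure, single concentration, 96-well plates; percent growth endpoint where 0 means no net growth. Active: below 10.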 Values without a mark were called inactive. The source made the active and inactive calls.

Each compound was assayed on HL-60(TB) leukemia (assay: NCI-60 one-dose screen, 48 h (100 = growth as untreated, 0 = no growth, -100 = all killed)). Conditions: 10 µM unless noted.
With `COc1ccc2[nH]cc(-c3cc(N)n4nc(-c5cn(C)c6ccccc56)cc4n3)c2c1` the growth was -40.7% (active). `COc1cc(C2CC(c3cc(OC)c(OC)c(OC)c3)=NN2C(C)=O)ccc1OCc1ccc(F)cc1` (stereo unspecified) gave a growth of 37.3%. `O=C1NC(=NC23CC4CC(CC(C4)C2)C3)N/C1=C\c1ccc2ncccc2n1` was tested, and the growth was -19.1% (active). For `FC(F)(F)c1cc2c(Cl)ncnc2n1CCN1CCOCC1`, the growth was 7.02% (active). `CC1(C)CC[C@]2(C(=O)O)CC[C@]3(C)C(=CCC4[C@@]5(C)C[C@@H](O)[C@@H]6OC(c7ccccc7Br)OC[C@@]6(C)C5CC[C@]43C)C2C1` (stereo partly specified) was tested, and the growth was 4.07% (active). `COc1ccc(-c2nnc3c(/C=C/c4ccc(Br)cc4)nc4ccccc4n23)cc1` was tested, and the growth was 3.92% (active). In the case of `CN(C)c1ccc(/C=C/c2n(Cc3ccc4ccccc4c3)c3ccccc3[n+]2Cc2ccc3ccccc3c2)cc1`, the growth was -47.1% (active). Work on `CC(=O)Nc1cccc(Nc2nc(N[C@H]3CCCc4ccccc43)c3ccccc3n2)c1` yielded a growth of 90.6%. With `CC1=N/C(=C\c2ccc(N(C)C)cc2)C(=O)N1CCc1ccc(S(N)(=O)=O)cc1` the growth was 102%. `CC1(C)CC[C@]2(C(=O)O)CC[C@]3(C)C(=CCC4[C@@]5(C)C[C@@H](O)[C@@H]6OC(c7ccc(F)cc7)OC[C@@]6(C)C5CC[C@]43C)C2C1` (stereo partly specified) was tested, and the growth was 3.11% (active). With `CCOC(=O)C1=C(N)N(c2ccccc2)C2=C(C(=O)CC(C)(C)C2)C1c1ccccc1Cl` (stereo unspecified) the growth was -23% (active). In the case of `CCN1C(=O)N(CC)C2NNC(Sc3c(C(=O)O)c4ccccc4n(CCC(C)C)c3=O)=NC21` (stereo unspecified), the growth was -48.1% (active). With `Cn1cc(-c2cc(N)n3nc(-c4c[nH]c5ccc(Cl)cc45)cc3n2)c2cccnc21` the growth was -59.8% (active). Compound `CN(C)c1ccc(/C=C/C(=O)c2ccc(NC(=O)CN3C(=O)NC(C)(c4ccccc4)C3=O)cc2)cc1` (stereo unspecified) has a growth of 47.5%. In the case of `N#Cc1c(NC(=O)c2ccc(C(O)(C(F)(F)F)C(F)(F)F)cc2)sc2c1CCC(=O)C2`, the growth was -23.4% (active). With `CCN1C(=O)N(CC)C2NNC(Sc3c(C(=O)O)c4ccccc4n(C4CCCC4)c3=O)=NC21` (stereo unspecified) the growth was -9.96% (active). With `CO[C@@H]1CSS[C@H]1Cn1nc(-c2ccc(Oc3ccccc3)cc2)c2c(N)ncnc21` the growth was 25.8%. With `COc1cccc(-c2c(C#N)c(-c3ccc(Cl)cc3)nc3n[nH]c(-c4ccc(Cl)cc4)c23)c1` the growth was 7.69% (active). `N#CC1=C(c2ccco2)Nc2c(c(-c3ccccc3)nn2-c2ccccc2)C12C(=O)Nc1ccc(Cl)cc12` (stereo unspecified) gave a growth of 43.8%. `COc1ccc(N=Nc2c(N)nn3c(-c4ccc5c(c4)C=S=C5)ccnc23)cc1` showed a growth of 37.7%. With `O=C(NO)c1ccc(Cn2ccc3c(Nc4ccccc4)ncnc32)cc1` the growth was 0.922% (active). Compound `CN1CCN(c2ccc(C(=O)/C=C/c3ccc(C#N)cc3)cc2)CC1` has a growth of 65.1%. `O=C1N/C(=N\c2nccs2)S/C1=C\c1ccc([N+](=O)[O-])cc1` was tested, and the growth was 5.47% (active). With `COC(=O)C[C@](O)(CCCC(C)(C)O)C(=O)O[C@H]1C(OC)=C[C@@]23CCCN2CCc2cc4c(cc2[C@@H]13)OCO4` the growth was -30.3% (active). `CC1=C(C)C(=O)C(N2CCSCC2)=CC1=O` showed a growth of 89.3%. `CO[C@H]1CSS[C@@H]1Cn1nc(-c2ccc(Oc3ccccc3)cc2)c2c(N)ncnc21` was tested, and the growth was 8.96% (active). In the case of `c1n[nH]cc1-c1nc2ccc3[nH]ncc3c2c2c1CC1(CCOCC1)CC2`, the growth was 26.5%. `CN(C)CCn1c2ccccc2c2nc3ccc([N+](=O)[O-])cc3nc21` was tested, and the growth was 5.67% (active). For `Cc1ccc2c(c1)nc(-c1ccccc1)n2CC(=O)N=Nc1c(O)[nH]c2ccc(Br)cc12`, the growth was 7.86% (active). `CCCCSc1nc(Nc2ccc(C(C)=O)cc2)c(C#N)c(-c2ccc(OC)cc2)n1` showed a growth of 88%. In the case of `Cc1cc(N=C2NC(=O)S/C2=C\c2ccc(F)cc2)n[nH]1`, the growth was 1.74% (active). For `N#Cc1ccc(NC(=O)CSc2ccc(-c3ccc(Br)cc3)nn2)cc1`, the growth was 82.9%. For `O=C(Nc1nc2ccc([N+](=O)[O-])cc2s1)Nc1cc(Cl)ccc1I`, the growth was -47.7% (active). `Nc1nnc(CS(=O)(=O)c2ccccc2)s1` was tested, and the growth was 105%. `CCCCSc1nc(NCCc2c[nH]c3ccccc23)c(C#N)c(-c2ccc(F)cc2)n1` gave a growth of 53.8%. In the case of `C=C1CCC2C3(C)COC(c4cccc(F)c4)OC3CCC2(C)C1C/C=C1/C(=O)OCC1O` (stereo unspecified), the growth was 4.43% (active).
